Source: PMC5700166

Legend:
Assay in all cases: protein-binding microarray (PBM); PBM: ~300 nM protein, 6 mM HEPES pH 7.8, 80 mM KCl, 0.5 mM EDTA, 0.5 mM EGTA, 6% glycerol, 35 ng/ul poly-dIdC, 1% milk, 1 h, room temperature; Ap Aiptasia and Nv Nematostella (sea anemones) / Co Capsaspora / Aq Amphimedon (sponge) / Dm Drosophila / Hu human; RHD is the Rel homology domain; high values mean tight binding
Conditions in all cases: dsDNA, one strand shown
GST-Ap-NF-kB RHD = target: T1, GST-Ap-NF-kB RHD (Exaiptasia pallida (Aiptasia), UniProt A0A913YAJ5 2-422)
T1 sequence: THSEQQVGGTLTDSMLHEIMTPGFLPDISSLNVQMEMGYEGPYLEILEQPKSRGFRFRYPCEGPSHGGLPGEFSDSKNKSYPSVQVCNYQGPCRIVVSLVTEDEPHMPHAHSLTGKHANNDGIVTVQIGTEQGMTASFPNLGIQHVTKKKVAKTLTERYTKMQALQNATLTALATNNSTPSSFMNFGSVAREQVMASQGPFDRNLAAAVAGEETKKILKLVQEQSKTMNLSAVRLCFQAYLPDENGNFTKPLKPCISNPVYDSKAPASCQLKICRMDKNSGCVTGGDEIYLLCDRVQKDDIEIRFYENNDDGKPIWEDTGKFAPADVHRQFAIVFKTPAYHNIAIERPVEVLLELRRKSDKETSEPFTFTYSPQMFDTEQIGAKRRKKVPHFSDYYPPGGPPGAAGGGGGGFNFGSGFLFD

[1] = target: T2, GST-Nv-NF-kB (Cys allele) (Nematostella vectensis, UniProt E5G601 2-411)
T2 sequence: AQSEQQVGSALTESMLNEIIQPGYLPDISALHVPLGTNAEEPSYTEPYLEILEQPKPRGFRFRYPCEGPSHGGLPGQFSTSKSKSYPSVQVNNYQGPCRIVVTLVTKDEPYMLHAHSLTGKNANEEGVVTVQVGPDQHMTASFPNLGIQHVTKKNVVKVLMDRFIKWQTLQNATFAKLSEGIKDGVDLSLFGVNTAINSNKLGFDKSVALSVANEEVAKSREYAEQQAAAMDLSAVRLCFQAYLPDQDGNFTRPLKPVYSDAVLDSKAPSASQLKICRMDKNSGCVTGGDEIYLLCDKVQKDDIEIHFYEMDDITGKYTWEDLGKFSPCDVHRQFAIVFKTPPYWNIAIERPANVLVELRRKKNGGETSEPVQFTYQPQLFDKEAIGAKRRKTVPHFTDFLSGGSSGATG

GST-Co-NF-kB = target: T3, GST-Co-NF-kB (Capsaspora owczarzaki, UniProt F1ARL5 200-546)
T3 sequence: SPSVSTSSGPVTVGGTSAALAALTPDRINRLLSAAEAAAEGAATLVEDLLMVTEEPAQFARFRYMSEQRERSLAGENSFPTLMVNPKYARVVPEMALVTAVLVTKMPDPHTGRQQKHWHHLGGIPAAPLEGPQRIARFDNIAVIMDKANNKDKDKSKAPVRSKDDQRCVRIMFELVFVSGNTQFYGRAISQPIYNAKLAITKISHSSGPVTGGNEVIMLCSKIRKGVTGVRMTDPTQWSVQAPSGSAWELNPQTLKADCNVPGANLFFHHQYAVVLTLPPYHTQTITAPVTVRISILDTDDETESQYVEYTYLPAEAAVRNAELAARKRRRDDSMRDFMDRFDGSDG

GST-Dm-Relish = target: T4, GST-Dm-Relish (Drosophila melanogaster, UniProt Q94527 99-473)
T4 sequence: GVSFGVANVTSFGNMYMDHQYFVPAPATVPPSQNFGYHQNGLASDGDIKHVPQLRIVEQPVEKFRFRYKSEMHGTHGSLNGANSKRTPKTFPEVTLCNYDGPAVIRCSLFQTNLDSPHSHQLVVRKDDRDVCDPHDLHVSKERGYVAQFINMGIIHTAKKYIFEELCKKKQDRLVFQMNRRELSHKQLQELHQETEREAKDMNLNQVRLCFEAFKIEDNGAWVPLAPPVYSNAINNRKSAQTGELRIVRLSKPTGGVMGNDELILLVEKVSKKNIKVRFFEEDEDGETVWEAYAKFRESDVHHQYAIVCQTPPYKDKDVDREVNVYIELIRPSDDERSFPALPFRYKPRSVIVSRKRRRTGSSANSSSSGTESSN

GST-Aq-NF-kB = target: T5, GST-Aq-NF-kB (Amphimedon queenslandica, UniProt A9Y5G7 2-389)
T5 sequence: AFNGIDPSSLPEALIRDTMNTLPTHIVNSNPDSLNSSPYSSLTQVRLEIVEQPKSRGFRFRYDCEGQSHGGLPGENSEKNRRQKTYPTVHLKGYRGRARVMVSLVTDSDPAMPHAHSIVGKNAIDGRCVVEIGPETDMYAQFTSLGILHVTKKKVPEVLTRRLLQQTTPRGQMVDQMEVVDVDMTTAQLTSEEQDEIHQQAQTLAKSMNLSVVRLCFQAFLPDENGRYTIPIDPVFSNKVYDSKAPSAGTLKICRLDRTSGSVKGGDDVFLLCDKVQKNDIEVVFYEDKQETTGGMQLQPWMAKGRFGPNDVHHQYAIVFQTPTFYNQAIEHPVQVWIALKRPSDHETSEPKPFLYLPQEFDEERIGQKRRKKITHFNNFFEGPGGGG

Row | Sequence | binding signal (GST-Ap-NF-kB RHD) | binding signal [1] | binding signal (GST-Co-NF-kB) | binding signal (GST-Dm-Relish) | binding signal (GST-Aq-NF-kB)
1 | CCGATTAACATCAGGGAATTCCATGATGTTAATCGGGTCTTGATTCGCTTGACGCTGCTG | 5.46 z-score | 6.55 z-score | 3.71 z-score | 7.15 z-score | 6.68 z-score
2 | CCGATTAACATCAGGGGAGCCCCTGATGTTAATCGGGTCTTGATTCGCTTGACGCTGCTG | 8.45 z-score | 6.25 z-score | 3.64 z-score | 8.74 z-score | 8.27 z-score
3 | CCGATTAACATCAGGAGACTCCCTGATGTTAATCGGGTCTTGATTCGCTTGACGCTGCTG | 2.16 z-score | 2.35 z-score | 1.37 z-score | 1.79 z-score | 5.19 z-score
4 | CCGATTAACATCAGGGGTGGGAATGATGTTAATCGGGTCTTGATTCGCTTGACGCTGCTG | 2.31 z-score | 2.09 z-score | 3.75 z-score | 2.17 z-score | 2.94 z-score
5 | CCGATTAACATCAGGAGTCCCCATGATGTTAATCGGGTCTTGATTCGCTTGACGCTGCTG | 6.21 z-score | 4.39 z-score | 2.23 z-score | 7.3 z-score | 4.27 z-score
6 | CCGATTAACATCAAAAAGTTCCCTGATGTTAATCGGGTCTTGATTCGCTTGACGCTGCTG | 4.61 z-score | 5.3 z-score | 4.37 z-score | 6.54 z-score | 5.9 z-score
7 | CCGATTAACATCATACCCCCCCATGATGTTAATCGGGTCTTGATTCGCTTGACGCTGCTG | 4.97 z-score | 2.65 z-score | 5.26 z-score | 3.98 z-score | 3.92 z-score
8 | CCGATTAACATCAACGGGAATTCTGATGTTAATCGGGTCTTGATTCGCTTGACGCTGCTG | 4.32 z-score | 5.7 z-score | 3.23 z-score | 4.15 z-score | 4.74 z-score
9 | CCGATTAACATCAAGGGGGGGGCTGATGTTAATCGGGTCTTGATTCGCTTGACGCTGCTG | 5.13 z-score | 3.96 z-score | 4.65 z-score | 5.21 z-score | 4.89 z-score
10 | CCGATTAACATCAGGGGATTAGATGATGTTAATCGGGTCTTGATTCGCTTGACGCTGCTG | 4.5 z-score | 4.8 z-score | 2.75 z-score | 3.13 z-score | 3.91 z-score
11 | CCGATTAACATCAGATTTTTCCCTGATGTTAATCGGGTCTTGATTCGCTTGACGCTGCTG | 3.33 z-score | 5.35 z-score | 5.52 z-score | 1.54 z-score | 5.5 z-score
12 | CCGATTAACATCAGGGGGTTAACTGATGTTAATCGGGTCTTGATTCGCTTGACGCTGCTG | 5.36 z-score | 3.73 z-score | 2.64 z-score | 8.09 z-score | 5.06 z-score
13 | CCGATTAACATCACATTTTCCCATGATGTTAATCGGGTCTTGATTCGCTTGACGCTGCTG | 2.42 z-score | 3.68 z-score | 3.98 z-score | 1.33 z-score | 2.13 z-score
14 | CCGATTAACATCACAAAAATCCCTGATGTTAATCGGGTCTTGATTCGCTTGACGCTGCTG | 5.86 z-score | 6.11 z-score | 2.59 z-score | 8.17 z-score | 6.23 z-score
15 | CCGATTAACATCATGGGTGGGAATGATGTTAATCGGGTCTTGATTCGCTTGACGCTGCTG | 1.4 z-score | 1.79 z-score | 2.62 z-score | 1.66 z-score | 2.5 z-score
16 | CCGATTAACATCAGGGGAGGTACTGATGTTAATCGGGTCTTGATTCGCTTGACGCTGCTG | 4.21 z-score | 3.43 z-score | 3.96 z-score | 6.44 z-score | 4.35 z-score
17 | CCGATTAACATCAGCACCCCCCCTGATGTTAATCGGGTCTTGATTCGCTTGACGCTGCTG | 5.67 z-score | 3.51 z-score | 4.07 z-score | 4.44 z-score | 4.32 z-score
18 | CCGATTAACATCAGGGGTCCCCATGATGTTAATCGGGTCTTGATTCGCTTGACGCTGCTG | 4.7 z-score | 2.57 z-score | 1.99 z-score | 7.31 z-score | 3.6 z-score

Row | Sequence | binding signal (GST-Ap-NF-kB RHD) | binding signal [1] | binding signal (GST-Co-NF-kB) | binding signal (GST-Dm-Relish) | binding signal (GST-Aq-NF-kB)
19 | CCGATTAACATCAGGGCGTCCCCTGATGTTAATCGGGTCTTGATTCGCTTGACGCTGCTG | 6.5 z-score | 5.76 z-score | 2.03 z-score | 8.13 z-score | 7.89 z-score
20 | CCGATTAACATCAGGACTTCCCATGATGTTAATCGGGTCTTGATTCGCTTGACGCTGCTG | 3.08 z-score | 2.46 z-score | 1.82 z-score | 7.81 z-score | 4.72 z-score
21 | CCGATTAACATCAAGGGGGGAGATGATGTTAATCGGGTCTTGATTCGCTTGACGCTGCTG | 5.84 z-score | 5.1 z-score | 6.56 z-score | 2.93 z-score | 4.98 z-score
22 | CCGATTAACATCAGGCGATTCCCTGATGTTAATCGGGTCTTGATTCGCTTGACGCTGCTG | 1.93 z-score | 2.99 z-score | 1.44 z-score | 2.34 z-score | 3.88 z-score
23 | CCGATTAACATCAAATCTTTCCCTGATGTTAATCGGGTCTTGATTCGCTTGACGCTGCTG | 3.05 z-score | 5.25 z-score | 5.78 z-score | 1.24 z-score | 4.92 z-score
24 | CCGATTAACATCAGGCCTCCCCCTGATGTTAATCGGGTCTTGATTCGCTTGACGCTGCTG | 4.86 z-score | 4.22 z-score | 4.14 z-score | 6 z-score | 6.6 z-score
25 | CCGATTAACATCACAGGGAAAAATGATGTTAATCGGGTCTTGATTCGCTTGACGCTGCTG | 2.81 z-score | 4.49 z-score | 5.03 z-score | 1.6 z-score | 3.9 z-score
26 | CCGATTAACATCAGGGAAAGAACTGATGTTAATCGGGTCTTGATTCGCTTGACGCTGCTG | 1.89 z-score | 3.99 z-score | 2.55 z-score | 6.83 z-score | 4.9 z-score
27 | CCGATTAACATCAAGCACCCCCTTGATGTTAATCGGGTCTTGATTCGCTTGACGCTGCTG | 4.4 z-score | 3.21 z-score | 1.76 z-score | 2.85 z-score | 4.66 z-score
28 | CCGATTAACATCAGACCTCCCCCTGATGTTAATCGGGTCTTGATTCGCTTGACGCTGCTG | 6.03 z-score | 3.94 z-score | 5.48 z-score | 2.4 z-score | 4.44 z-score
29 | CCGATTAACATCAGGATTGCCCCTGATGTTAATCGGGTCTTGATTCGCTTGACGCTGCTG | 2.91 z-score | 4.26 z-score | 1.5 z-score | 2.51 z-score | 5.63 z-score
30 | CCGATTAACATCAGGGGGTGTTATGATGTTAATCGGGTCTTGATTCGCTTGACGCTGCTG | 4.69 z-score | 4.31 z-score | 3.42 z-score | 4.34 z-score | 5.4 z-score
31 | CCGATTAACATCAAGTACCCCCATGATGTTAATCGGGTCTTGATTCGCTTGACGCTGCTG | 4.72 z-score | 2.7 z-score | 4.36 z-score | 2.25 z-score | 2.6 z-score
32 | CCGATTAACATCAGGGAACTCCATGATGTTAATCGGGTCTTGATTCGCTTGACGCTGCTG | 2.66 z-score | 2.2 z-score | 1.5 z-score | 6.21 z-score | 3.71 z-score
33 | CCGATTAACATCAAGGGGAGTCCTGATGTTAATCGGGTCTTGATTCGCTTGACGCTGCTG | 6.71 z-score | 4.83 z-score | 2.5 z-score | 8.01 z-score | 5.29 z-score
34 | CCGATTAACATCAAATATTCCCATGATGTTAATCGGGTCTTGATTCGCTTGACGCTGCTG | 4.02 z-score | 4.31 z-score | 3.51 z-score | 2.7 z-score | 3.63 z-score
35 | CCGATTAACATCAATGTCCCCCCTGATGTTAATCGGGTCTTGATTCGCTTGACGCTGCTG | 5.26 z-score | 4.79 z-score | 8.35 z-score | 3.82 z-score | 4.85 z-score
